From PubChem BioAssay AID1918 (Vanderbilt High Throughput Screening Facility, 2009) come the findings set out here.

The whole screen tested about 130,000 compounds, of which about 2,500 (1.9%) were called active. The sample holds actives, similar compounds and a random draw of the others, so the mix is not that of the screen. Unmarked numbers belong to inactive results.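 The calls were made as follows: active = signal ratio slope over the read window, or its plate-corrected B-score, at least 3 SD from the plate mean, either direction; inactive = the rest.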

The experiment deals with ATP-sensitive inward rectifier potassium channel 1 (Homo sapiens) (UniProt P48048). The experiment can be described thus: ROMK potassium channel modulators, primary screen, cell-based, thallium flux, MLSMR library (AID 1918).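 Also: B-score of the F/F0 ratio slope over 7 to 12 s after thallium.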 As to conditions: Tet-inducible ROMK, thallium flux fluorescence; at 10 µM; actives lie on both sides.
Chain of ATP-sensitive inward rectifier potassium channel 1 (Homo sapiens) (P48048 whole entry, looked up): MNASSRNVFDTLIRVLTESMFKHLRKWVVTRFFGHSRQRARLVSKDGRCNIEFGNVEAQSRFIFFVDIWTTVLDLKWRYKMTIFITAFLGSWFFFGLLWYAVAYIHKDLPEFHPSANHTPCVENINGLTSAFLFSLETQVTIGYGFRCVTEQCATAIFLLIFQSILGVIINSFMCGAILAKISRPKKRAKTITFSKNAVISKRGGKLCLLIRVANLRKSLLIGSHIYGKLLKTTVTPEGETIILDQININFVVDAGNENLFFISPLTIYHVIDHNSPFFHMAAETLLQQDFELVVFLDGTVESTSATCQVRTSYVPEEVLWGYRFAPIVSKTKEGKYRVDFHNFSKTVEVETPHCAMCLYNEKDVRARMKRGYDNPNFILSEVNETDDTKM
Turning to `CC(C)C(c1nnnn1C(C)(C)C)N1CCN(Cc2cccnc2)CC1` (stereo unspecified), the B-score was 1.58. Regarding `CCOc1ccc(C(C)C)cc1S(=O)(=O)n1nc(C)cc1C`, the B-score is -0.531.

Consider `Cc1nc(NCCN)c(C#N)c2c1COC(C)(C)C2`, for which the B-score was 0.0226. Turning to `C=C(C)C1CC=C(C)/C(=N/NC(=O)CCCNc2cccc(C)c2)C1` (stereo unspecified), the B-score is 1.1. Consider `O=S(=O)(c1ccccc1)N(CC(O)CN1CCCCC1)c1ccccc1` (stereo unspecified), for which the B-score was -0.476. With `CNC(=S)NNC(=O)c1cccn(Cc2ccccc2)c1=O`, the B-score was 0.643.

`O=C(Cc1ccc([N+](=O)[O-])cc1)N/N=C/c1ccco1`: the B-score was -1.24.

Take `O=C(CN1CCCCCC1)NCCN1C(=O)S/C(=C\c2ccccc2Cl)C1=O`: the B-score was -2.58 (active).

As for `COc1ccc(NC(=S)Nc2ccc(S(N)(=O)=O)cc2)c(C)c1`, the B-score was 0.982. For the compound `Cc1cc(C)n(-c2nc(C(F)(F)F)nc3ccccc23)n1`, the B-score is -0.0244. Take `c1ccc(-n2nnnc2-c2cccnc2)cc1`: the B-score was 0.982. For the compound `O=C(/C=C/c1c(F)cccc1Cl)Nc1nn[nH]n1`, the B-score was -0.796. With `COc1ccc(CC(=O)NC(C)CCc2ccccc2)cc1` (stereo unspecified), the B-score is -0.201. On to `CN(C)S(=O)(=O)c1ccc(NC(=O)N2CCOCC2)cc1`, for which the B-score was -0.469. With `CCCCCCCNc1nc(Cl)nc(NCCO)n1`, the B-score was -0.271.

In the case of `C=CCn1c(-c2sc(-c3ccccc3)nc2C)n[nH]c1=S`, the B-score is -0.143. On to `COc1ccc(Br)cc1C(=O)Nc1cccc(C)c1C`, for which the B-score was -2.34 (active).

For `C[C@H](NC(=O)c1ccccc1Cl)C(=O)OCCOc1cccc(Cl)c1`, the B-score was 0.0242.

With `COc1ccc2[nH]c(=O)c(CN(Cc3nnnn3CCc3ccccc3)CC3CCCO3)cc2c1` (stereo unspecified), the B-score was -1.17. On to `Cc1ccc(C(=O)O)cc1NC(=O)c1ccc(Cn2nc(C)c(Cl)c2C)o1`, for which the B-score is -0.188. `Cc1cccc(Oc2c([N+](=O)[O-])c(=O)n(C)c3ccccc23)c1`: the B-score is -2.67 (active). Consider `O=C(CCN1CCc2ccccc2C(O)(c2ccccc2)C1)c1ccc2c(c1)OCCO2` (stereo unspecified), for which the B-score is -3.53 (active). Turning to `CCc1cc2c(=O)c(-c3ccc(F)cc3)c(C(F)(F)F)oc2cc1OCC(=O)O`, the B-score is -0.413.

As for `Cc1cc(/C=C2/C(=N)N3C(=NC2=O)SN=C3S(C)(=O)=O)c(C)n1-c1ccccc1`, the B-score is 1.2 (active). Under `COc1cc(/C=C/C(=O)OCC(=O)NC(=O)NCc2ccccc2)ccc1OCC#N` stands 0.107; under `COCc1c(N)c(C)nc(Cl)c1C#N`, 0.228; under `O=C(Nc1ccncc1)c1ccccc1[N+](=O)[O-]`, -0.131. Regarding `COc1cccc(NC(=O)CC2C(=O)NCCN2C(=S)Nc2ccc(F)cc2)c1` (stereo unspecified), the B-score was -0.0401. Under `CCOc1cc(NC(=S)NCCCN(C)C)c(OCC)cc1NC(=O)C1CC1` stands 0.491; under `Cc1cc(NC(=O)OC(C)C)ccc1-c1ccc(NC(=O)OC(C)C)cc1C`, 0.938; under `O=S(=O)(c1ccc2c(c1)OCCO2)N1CCc2ccccc21`, 0.399. Under `CCn1c(/C=C/Nc2ccccc2)[n+](CC)c2ccc(C(=O)OCC(F)(F)F)cc21` stands -3.51 (active). Turning to `CCOc1cccc(C(=O)Nc2nnc(-c3cccs3)s2)c1`, the B-score was 1.45.

For `CC12CN(Cc3ccccc3)CC(C)(CN(Cc3ccccc3)C1)C2=NO`, the B-score was -3.21 (active). As for `S=C(NCc1ccco1)Nc1ccc2c(c1)OCCO2`, the B-score was 0.904. Take `CCOc1ccc(Br)cc1S(=O)(=O)N1CCC(C(=O)O)CC1`: the B-score is -0.0303. Turning to `CCc1nnc(NC(=O)Cc2cccs2)s1`, the B-score is 0.627. On to `CCSc1sc(CC)cc1C=O`, for which the B-score was 4.04 (active).

In the case of `C/C(Cc1ccccc1)=N\NC(=O)CNC(=O)c1ccccc1Cl`, the B-score is 0.223. Regarding `CCOC(=O)c1sc(=S)n2c1[nH]c(=O)c1ccc(C(=O)OC)cc12`, the B-score is 6.64 (active). As to `Cc1ccc(S(=O)(=O)N2CCC(N3CCCCCC3)CC2)cc1`, the B-score was 0.651. In the case of `COc1cccc(CC(=O)N2CCCC(CCC(=O)N3CCN(c4ccccn4)CC3)C2)c1` (stereo unspecified) it was 0.339; in that of `Cc1[nH]n(-c2ccc(Cl)cc2)c(=O)c1/C=N/n1c(C)nc2ccccc2c1=O`, -0.843. Under `CN(C)CC(O)COc1ccc(C(C)(C)c2ccc(OCC(O)CN(C)C)cc2)cc1` (stereo unspecified) stands -0.0221. For `COC(=O)Cn1cc(/C=C/[N+](=O)[O-])c2ccccc21`, the B-score is -8.61 (active). In the case of `Nn1c(SCC(=O)Nc2nccs2)nncc1=O`, the B-score was 1.33. For `COCCNC(=O)/C(C#N)=C/c1nc(N(C)C)n(-c2ccc(F)cc2)c1Cl`, the B-score was -0.0358.

For the compound `C/C(=N\Nc1nc(N2CCOCC2)nc(N2CCOCC2)n1)c1ccc([N+](=O)[O-])cc1`, the B-score was 0.473. `Cc1ccc(C(NC(=O)N2CCCC2)C(Cl)(Cl)Cl)cc1F` (stereo unspecified): the B-score was 0.515. Turning to `O=S(=O)(Nc1ncccn1)c1ccc(NS(=O)(=O)c2cccc(Cl)c2Cl)cc1`, the B-score is 0.305. Consider `CN(C)/C=C/C(=O)c1cnc2sccn2c1=O`, for which the B-score is -0.835. Take `COc1ccc(-n2c(O)c(C=NCC(c3ccco3)N3CCCC3)c3ccccc3c2=O)cc1OC` (stereo unspecified): the B-score was 0.182. As to `Cc1cccc(N(CC(O)CN(C)C)S(=O)(=O)c2ccccc2)c1` (stereo unspecified), the B-score was 0.476. Consider `CN(C)c1ccc(/C=N\S(=O)(=O)c2ccccc2)cc1`, for which the B-score is 0.722.

As for `CCOC(=O)C1=C(CSc2nccn2C)NC(=O)NC1c1ccc(OC)cc1` (stereo unspecified), the B-score was 0.553.

For the compound `COc1ccc(CCNC(=O)CSc2nnc(CNC(=O)c3cccs3)o2)cc1OC`, the B-score was -0.208. Regarding `CCOC(=O)CSc1nnc(-c2ccc([N+](=O)[O-])cc2)o1`, the B-score is -0.954.

For `Cc1ccc(CNC(=O)C2CCCN(S(C)(=O)=O)C2)cc1` (stereo unspecified), the B-score is 0.0583. Regarding `COc1ccc([N+](=O)[O-])cc1N(CC(O)CN(CC(C)C)CC(C)C)S(=O)(=O)c1ccc(C)cc1` (stereo unspecified), the B-score was -3.76 (active). For the compound `Cc1ccnc(SCC(N)=O)n1`, the B-score was 0.191. On to `O=C1c2cccc3c([N+](=O)[O-])ccc(c23)C(=O)N1CC1CCCO1` (stereo unspecified), for which the B-score is -2.58 (active).
